The nature of assay [1]: qHTS assay to identify small molecule agonists of the hypoxia (HIF-1) signaling pathway - cell viability counter screen (AID 1224844; calls by dose curve; further: nearly all actives have a fitted effect of over 50% in size; further: potency means the concentration at half of the fitted maximal effect). Summed up:
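HRE-bla ME-180 cells in medium with 0.5% dialyzed FBS were preincubated 5 hrs at 37C, exposed to compounds for 17 hrs, then viability was read as CellTiter-Glo luminescence after 30 min at room temperature, in the reporter wells.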
On the technique in general: qHTS replaces the single test concentration by a dilution series.

The nature of assay [2]: qHTS assay to identify small molecule agonists of H2AX (AID 1224845; active means well fitted activation curve with a large enough effect in the signal ratio in the repeat runs, not every such curve was filed as active; the % refers to the signal ratio). In a few lines: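 Wild-type CHO-K1 cells, plated overnight, exposed 3hr at 37C to 15 concentrations (0.76% DMSO final). Lysed, then HTRF anti-pH2AX (S139) cryptate and anti-H2AX-d2 antibodies, 24 hr room temperature; 665/620 nm emission read.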
Assay [3] can be described thus: qHTS assay to identify small molecule agonists of the hypoxia (HIF-1) signaling pathway (AID 1224846; active means well fitted activation curve with a large enough effect in the signal ratio in the repeat runs, not every such curve was filed as active; the % refers to the signal ratio). Summed up:
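HRE-bla ME-180 cells (beta-lactamase reporter under hypoxia response element) were plated at 2,000 cells/well in medium with 0.5% dialyzed FBS, rested 5 hrs, then given compounds in DMSO for 17 hrs at 37C, 5% CO2. Reporter induction was read with CCF4-AM FRET substrate.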

Assay [4] is described as follows: qHTS assay to identify small molecule agonists of the estrogen related receptor (ERR) signaling pathway from Tox21 library (AID 1224849; calls by dose curve; further: nearly all actives have a fitted effect of over 15% in size). As to conditions: ERR reporter cell line, ONE-Glo luciferase, 18 h; at 92.4 µM (top of the series) unless noted. In a few lines:
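ERR reporter cell line (NTP) seeded, rested 6 h at 37 C/5% CO2, then pinned with Tox21 compounds in DMSO. After 18 h at 37 C, ONE-Glo luciferase luminescence was read following 30 min at room temperature.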

Assay [5] in a line: qHTS RealTime-Glo MT Cell Viability Assay in HepG2 cells - 24 hour (AID 1224867). Further: nearly all actives have a fitted effect of over 50% in size. In a few lines: (§1)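 HepG2 suspension premixed with RealTime-Glo reagents is plated at 600 cells per well and left 5 h at 37 C/5% CO2. Compounds in DMSO then go in, and bioluminescence reflecting viable cell number is recorded over 40 h.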
A short description of assay [6]: qHTS RealTime-Glo MT Cell Viability Assay in HEK293 cells - 32 hour (AID 1224868). Further: nearly all actives have a fitted effect of over 50% in size. Further: potency means the concentration at half of the fitted maximal effect. Summed up:
(§2)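 Reads taken at 0, 8, 16, 24, 32 and 40 h from the same wells. HEK293 cells (600/well) carried RealTime-Glo reagents from seeding, with compound added after a 5 h settle at 37 C.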

The nature of assay [7]: A CellTox Green Cytotoxicity Assay to monitor cytotoxicity in HEK293 cells - 0 hour (AID 1224869). Further: nearly all actives have a fitted effect of over 50% in size. In a few lines:
(§3)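 HEK293 cells premixed with CellTox Green dye were seeded at 600 cells/well and left 5 h at 37 C/5% CO2 before pin transfer of 23 nL compound in DMSO. Fluorescence from dye bound to dead-cell DNA was read during 40 h treatment.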

Assay [8] can be described thus: A CellTox Green Cytotoxicity Assay to monitor cytotoxicity in HEK293 cells - 40 hour (AID 1224871). Further: nearly all actives have a fitted effect of over 45% in size. Further: potency means the concentration at half of the fitted maximal effect. In a few lines:
as §3

Assay [9] is described as follows: qHTS RealTime-Glo MT Cell Viability Assay in HEK293 cells - 16 hour (AID 1224872). Further: nearly all actives have a fitted effect of over 50% in size. Further: potency means the concentration at half of the fitted maximal effect. In a few lines:
as §2

The nature of assay [10]: qHTS RealTime-Glo MT Cell Viability Assay in HepG2 cells - 8 hour (AID 1224873). Further: nearly all actives have a fitted effect of over 55% in size. Summed up:
(§4)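 HepG2 cells (600/well) mixed with RealTime-Glo MT reagent, settled 5 h at 37 C/5% CO2 before compound addition. Nonlytic NanoLuc luminescence from viable-cell prosubstrate reduction read repeatedly during 40 h treatment at 37 C.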

Assay [11] in a line: qHTS RealTime-Glo MT Cell Viability Assay in HEK293 cells - 40 hour (AID 1224874). Further: nearly all actives have a fitted effect of over 50% in size. Further: potency means the concentration at half of the fitted maximal effect. As to conditions: RealTime-Glo luminescence; max response: hits give low values. In a few lines:
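HEK293 cells mixed with RealTime-Glo reagents (NanoLuc plus cell-permeant prosubstrate) at 600 cells/well, preincubated 5 h at 37 C/5% CO2, then given 23 nL compound in DMSO. Nonlytic luminescence from viable cells was read at 0, 8, 16, 24, 32 and 40 h.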

Assay [12] can be described thus: A CellTox Green Cytotoxicity Assay to monitor cytotoxicity in HEK293 cells - 24 hour (AID 1224875). Further: nearly all actives have a fitted effect of over 45% in size. Further: potency means the concentration at half of the fitted maximal effect. Summed up: as §3
A short description of assay [13]: A CellTox Green Cytotoxicity Assay to monitor cytotoxicity in HepG2 cells - 16 hour (AID 1224876). Further: nearly all actives have a fitted effect of over 45% in size. Summed up: (§5)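 HepG2 cells were seeded together with the CellTox Green dye at 600 cells/well, left 5 h at 37 C/5% CO2, then given compounds in DMSO. Fluorescence from dye bound to dead-cell DNA was read repeatedly over 40 h of treatment at 37 C.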
Assay [14] in a line: qHTS RealTime-Glo MT Cell Viability Assay in HepG2 cells - 32 hour (AID 1224877). Further: nearly all actives have a fitted effect of over 55% in size. Summed up:
as §1

Assay [15] can be described thus: A CellTox Green Cytotoxicity Assay to monitor cytotoxicity in HepG2 cells - 24 hour (AID 1224878). Further: nearly all actives have a fitted effect of over 45% in size. In a few lines:
as §5

Assay [16] in a line: A CellTox Green Cytotoxicity Assay to monitor cytotoxicity in HepG2 cells - 40 hour (AID 1224879). Further: nearly all actives have a fitted effect of over 40% in size. Further: potency means the concentration at half of the fitted maximal effect. Summed up: as §5
Assay [17] in a line: qHTS assay to identify small molecule agonists of H2AX - cell viability counter screen (AID 1224847; calls by dose curve; further: nearly all actives have a fitted effect of over 30% in size; further: potency means the concentration at half of the fitted maximal effect). In a few lines: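 Cytotoxicity counter screen in wild-type CHO-K1 cells: a 3 hr compound treatment at 37C across 15 concentrations, followed by CellTiter-Glo luminescence to gauge viable cells.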
Assay [18] is described as follows: qHTS RealTime-Glo MT Cell Viability Assay in HepG2 cells - 40 hour (AID 1224870). Further: nearly all actives have a fitted effect of over 50% in size. Summed up:
as §4

The nature of assay [19]: qHTS assay to identify small molecule antagonists of the estrogen related receptor (ERR) signaling pathway from Tox21 library (AID 1224848). Further: nearly all actives have a fitted effect of over 50% in size. Further: potency means the concentration at half of the fitted maximal effect. In a few lines:
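Luminescent reporter read-out (ONE-Glo) from NTP's ERR cell line after 18 h treatment at 37 C with DMSO-dissolved Tox21 compounds; cells pre-plated 6 h beforehand at 2,000 per well.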

Values joined by “and” are separate entries in the source; they are usually repeats but may differ in a detail not shown here. Equal values may be shown once. A number with no mark means an inactive call. Inconclusive results are not listed. Active and inactive are the calls of the source. Unless noted, the call rests on the fitted dose curve; in most records, active means well fitted curve in the direction sought with a large enough effect in the repeat runs; inconclusive means weak or mixed curves; inactive means no such curve, though single readings can be large; an effect the other way counts as inactive or inconclusive.
On the % scale 0 is the no-effect control and ±100 the full control effect.

On to `O=C1C(Cl)C(CCl)CN1c1cccc(C(F)(F)F)c1` (stereo not given), for which the Potency entry in assay [1], in assay [2], in [5], in assay [7], in assay [8] and in assay [10] was “inactive” each time. In addition, the Potency entry in assay [12], in assay [13], in [14], in assay [15] and in assay [16] was “inactive” each time. Also, the outcome in [3] was inactive. The activity change, positive = activation in assay [4] was -29.4%. The Potency in assay [6], in [9] and in [11] was 24.5 µM (active) throughout.
On to `Cc1cc(=O)[nH]o1`, for which the Potency entry in [1], in assay [2], in assay [17], in assay [6], in assay [7] and in assay [18] was “inactive” each time. Moreover, the Potency result in assay [8], in [9], in [10], in [12], in [14] and in assay [15] was “inactive” in each case. Also, in [16], the Potency result was “inactive”. For the same molecule, in [3], the result was inactive. Also, in [11], the max response was 2.1%.
As for `C=CCC1([C@H](C)CCC)C(=O)NC(=O)NC1=O`, the Potency entry in [1], in [17], in assay [5], in [6], in [7] and in [18] was “inactive” throughout. Further, the Potency result in [8], in [9], in [12], in assay [13], in assay [14] and in assay [15] was “inactive” each time. The Potency entry in assay [16] was “inactive”. Moreover, the molecule was classed as inactive in [3]. Besides, the max response in assay [11] was -11.9%.
For the molecule `O=S1(=O)OC(c2cc(Br)c(O)c(Br)c2)(c2cc(Br)c(O)c(Br)c2)c2ccccc21`, the Potency is 6.34 µM (active) in assay [1] and 8.23 µM (active) in [17]. Moreover, the molecule was called inactive in assay [3]. The Potency entry in assay [5], in [6], in [7], in [18], in [8] and in [12] was “inactive” throughout. The Potency result in assay [13], in [14], in [15] and in assay [16] was “inactive” in each case. Moreover, in assay [11], the max response was 11.5%.
On to `Brc1ccc(Oc2ccccc2)cc1`, for which the Potency result in [1], in [2], in assay [19], in [5], in [6] and in [7] was “inactive” each time. Besides, the Potency entry in assay [10], in assay [13], in assay [14], in assay [15] and in assay [16] was “inactive” each time. The call in assay [3] was inactive. The activity change, positive = activation in assay [4] is -18.4% and 0.436%. For the same molecule, the Potency in [8] was 44.7 µM (active) and 21.9 µM (active). Besides, in assay [11], the max response was 1.37% and 1.64%.
As for `O=C(Nc1ccccc1)Nc1ccnc(Cl)c1`, the Potency result in assay [1], in assay [2], in assay [7], in [18], in assay [8] and in assay [10] was “inactive” throughout. The Potency result in assay [12], in assay [13], in [14] and in assay [15] was “inactive” in each case. Moreover, the Potency in assay [19] is 24.3 µM (active); in [6], 19.5 µM (active); in assay [11], 19.5 µM (active). Moreover, the activity change, positive = activation in assay [4] was -55.6%.
In the case of `O=C(O)C1(c2ccc3c(c2)OC[C@H](Cc2ccc(-c4ccccc4)cc2)[C@H]3O)CCCC1`, the Potency in assay [1] is 17.4 µM (active); in [17] it was 101 µM (active); in assay [19] it was 61.1 µM (active); in [8], 34.7 µM (active); in [12] it was 38.9 µM (active); in assay [16], 49 µM (active). Also, the Potency entry in [2], in assay [7], in assay [18], in [10] and in [14] was “inactive” throughout. In addition, in assay [4], the activity change, positive = activation was -42.3%.
As to `O=[N+]([O-])c1ccc(F)c([N+](=O)[O-])c1`, the Potency was 12.4 µM (active) in assay [1], 57.2 µM (active) in assay [17] and 43.7 µM (active) in assay [19]. In addition, the Potency entry in assay [2], in assay [5], in [7], in assay [18], in assay [8] and in assay [12] was “inactive” in each case. In addition, the Potency result in [13], in assay [14], in assay [15] and in assay [16] was “inactive” throughout. In addition, in [4], the activity change, positive = activation is -38.2%.
